HSP90 inh: HSP90 inhibitors, primary screen, cell lysate, luminescence. Heat shock protein HSP 90 (rabbit reticulocyte lysate; luciferase refolding). Rabbit reticulocyte lysate, luciferase refolding luminescence, 3 h. inhibition, % at 5.6 µM. 290,000 tested, 0.91% active;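 active means inhibition above the screen-wide mean plus 3 SD, computed separately per campaign, cut at about 16% in these data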;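 further: 0% = DMSO wells and 100% = 60 µM geldanamycin wells; inhibitors lower the luminescence because luciferase stays unfolded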
HSF1 activator: HSF-1 activators, primary screen, NIH3T3-HGL cells, MG132 stress, luminescence, single point. NIH3T3-HGL HSF-1 luciferase reporter, 8 h; 100% = twice DMSO control signal. activation, % at 9 µM. 300,000 tested, 1.7% active. AID 504408, 2011;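 active means mean replicate activation of at least 50% with a set share of replicates each reaching 50%; inconclusive means only one of those two conditions met; inactive means mean below 50% and too few replicates reaching it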;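 further: 0% = median of the neutral control wells and 100% = twice that signal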
FXN GAA850 act: FXN promoter activators, primary screen, cell-based, luciferase luminescence, HEK293 lucGAA850; AID 540364, 2011; HEK293 lucGAA850 FXN promoter luciferase reporter, 24 h; percent of 10 µM SAHA response; 360,000 tested, 0.56% active; activation, % at 6 µM;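 active means activation above the average of all compounds screened plus 3 SD, cutoff fixed separately per campaign, cut at about 7.5% in these data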;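 further: 0% = DMSO wells and 100% = 10 µM SAHA wells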
NR0B1 inh: DAX1 (NR0B1) inhibitors, primary screen, cell-based, HEK293, Gal4-DAX1, luciferase luminescence; Nuclear receptor subfamily 0 group B member 1 (Homo sapiens), P51843; HEK293 Gal4-DAX1 luciferase reporter; inhibition, % at 6.75 µM; 340,000 tested, 0.99% active; AID 504766, 2011;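 active means inhibition above the mean over all tested compounds plus 3 SD, cut at about 4.2% in these data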;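 further: 0% = DAX1-transfected cells with DMSO and 100% = empty-vector control cells with DMSO; inhibition shows as a rise in luminescence from relieved DAX1 repression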
Target sequence (P51843 207-470 limits assumed): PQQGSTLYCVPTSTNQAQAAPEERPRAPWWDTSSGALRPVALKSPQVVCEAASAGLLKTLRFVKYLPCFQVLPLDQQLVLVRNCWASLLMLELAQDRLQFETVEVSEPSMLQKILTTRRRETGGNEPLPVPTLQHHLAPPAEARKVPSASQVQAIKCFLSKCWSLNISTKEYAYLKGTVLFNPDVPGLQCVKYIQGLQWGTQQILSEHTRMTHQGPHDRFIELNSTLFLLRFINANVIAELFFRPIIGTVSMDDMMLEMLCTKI
HSF1 inh: HSF1 inhibitors in luciferase reporter cells, primary screen, cell-based, NIH3T3, luminescence. 300,000 tested, 0.77% active. activity change, negative = inhibition, % at 7.5 µM (by protocol). NIH3T3-HGL HSE-luciferase, MG132-induced, luminescence 8 h; active compounds read low;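 active means more than half of replicate wells show activity change below -50%, luminescence cut by over half; inconclusive means some wells, but at most half, below -50%; inactive means no replicate well below -50%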;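 further: luciferase reports HSF-1 transcriptional activity via heat shock element; 0% = median of DMSO wells and -100% = zero luminescence signal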
AHR act: AHR activators, primary screen, cell-based, luminescence, luciferase reporter, human; 320,000 tested, 2.5% active; AHR-responsive luciferase reporter cells; Aryl hydrocarbon receptor (Homo sapiens), P35869; activation, % at 5 µM; in the data active means activation above about 47%;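 further: 0% = vehicle wells and 100% = reference agonist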
GAA30 counter: GAA30 FXN promoter activators, confirmation, counter-screen for GAA850 frataxin promoter activator project, cell-based, luminescence, HEK293, lucGAA30, triplicate; shares compounds with FXN GAA850 act; HEK293 lucGAA30 FXN promoter luciferase, 24 h; DMSO = 0%, 5 µM ipriflavone = 100%; activation, % at 6 µM; 1,900 tested, 66% active; AID 588350, 2011;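 active means mean activation above the mean of solvent-only control wells plus 3 SD, cut at about 22% in these data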;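 further: counterscreen of GAA850 promoter hits where activity marks nonselective or luminescence artifacts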
FXN GAA850 conf: FXN GAA850 promoter activators in reporter cells, confirmation, cell-based, luminescence, HEK293 lucGAA850, triplicate | shares compounds with FXN GAA850 act | HEK293 lucGAA850 FXN promoter luciferase reporter, 24 h; 100% = activation by SAHA | activation, % at 6 µM | 1,900 tested, 86% active | AID 588351, 2011;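 active means mean activation above a set limit taken from the primary screen, cut at about 8% in these data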;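 further: 0% = DMSO wells and 100% = 10 µM SAHA wells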
The depositor's hits bear a star; ? = inconclusive; . = no result given. Rows were chosen to be rich in hits. Some 5.9% of all compounds tested hit in one or more screens of this group.

SMILES	HSP90 inh	HSF1 activator	FXN GAA850 act	NR0B1 inh	HSF1 inh	AHR act	GAA30 counter	FXN GAA850 conf
Cc1ccc(Cn2c(/C=C/c3ccco3)nc3ccccc32)cc1	3.2	11.8	8.0*	0.4	-2.3	9.8	108.8*	43.8*
CN(C)c1nc(N)nc(CSc2nc3cc(Cl)ccc3o2)n1	3.1	22.5	8.3*	-0.4	19.9	25.9	48.3*	27.2*
CC1(C)OC1(C#N)c1ccccc1 (stereo not given)	.	.	-1.8	0.6	.	.	.	.
O=C1c2cc([N+](=O)[O-])cc3cc([N+](=O)[O-])cc(c23)C(=O)N1c1ccccn1	-4.7	123.9*	8.2*	-1.2	92.3	-1.2	14.9	17.3*
CC(C)Nc1oc(-c2cccc3ccccc23)nc1C#N	3.0	45.4	8.6*	1.1	31.4	25.3	96.6*	35.7*
O=C(/C=C/c1ccccc1)/C=C/c1ccccc1	-2.1	29.2	7.9*	0.0	28.9	-0.4	31.5*	29.6*
CC(=O)Nc1ccc(/C=N/N2CCCCC2)cc1	5.6	-1.1	7.6*	1.7	-7.6	1.1	86.5*	29.3*
COCCNC(=O)C1(C)CCCN(Cc2ccc(C)c3ccccc23)C1 (stereo not given)	.	.	-0.6	.	.	.	.	.
COc1nc(-c2ccccc2)ccc1-c1noc(-c2ccccc2)n1	0.0	47.2	3.8	0.5	23.4	44.6	.	.
C=CCNc1nc(Cl)nc(Nc2ccc(OC)cc2)n1	2.8	15.6	8.1*	0.6	-0.9	18.4	63.9*	25.0*
CC(=O)N(c1ccc2oc(=O)sc2c1)S(=O)(=O)c1cccs1	-1.7	8.6	1.0	-0.4	4.2	-1.7	.	.
OC[C@H]1O[C@@H](n2cnc3c(NC4CCCC4)nc(Cl)nc32)[C@H](O)[C@@H]1O	.	.	8.5*	-0.1	.	2.9	30.6*	18.5*
COC(=O)CSc1nnc(NC(=O)c2ccc3c(c2)OCO3)s1	12.5	-22.7	3.7	0.1	-14.0	14.4	.	.
C=C(C)[C@@H]1C2=CC(C(=O)OC)=C(C[C@H](C(=C)C)[C@H]3O[C@H]3C3=C[C@H]1OC3=O)O2	.	.	14.5*	.	.	.	-44.4	2.5
O=C(NC12CC3CC(CC(C3)C1)C2)OCCNC1CCCCC1	3.5	-2.4	15.3*	0.3	-5.1	-1.8	22.7*	10.2*
O=C(CCCn1nnnc1CN1CCOCC1)N1CCC(c2ccccc2Cl)C1 (stereo not given)	7.5	10.2	-0.5	-0.1	4.7	1.3	.	.
CCOc1ccc(NC(=O)CN2CCN(CC(=O)Nc3ccc4c(c3)OCCO4)CC2)cc1	-0.4	.	1.2	1.2	.	3.9	.	.
Oc1ccc(-c2csc(-c3ccccc3)n2)cc1O	-0.1	155.2*	8.8*	-0.1	105.1	2.4	40.8*	33.6*
COC(=O)C(C)Sc1nc2c(c(-c3ccc(OC)cc3)c1C#N)-c1ccccc1C2=O (stereo not given)	-0.3	-13.1	1.2	0.0	1.6	-1.5	.	.
S=c1[nH]nc(-c2ccccc2)n1/N=C/c1cccs1	0.3	30.2	-0.2	0.0	2.4	37.3	.	.
CC1CC(OCC(O)CN2CCOCC2)CC(C)(C)C1 (stereo not given)	-0.4	-6.1	-0.2	-1.2	-1.5	6.9	.	.
O=c1[nH]c2ccccc2c2cn(-c3ccccc3)nc12	0.5	?	8.8*	1.4	30.9	63.6*	112.4*	45.6*
COc1ccc(Cl)cc1C(=O)Nc1nc(C)cc(C)n1	-2.8	-7.3	-0.8	-1.8	-5.5	18.2	.	.
Cc1cc(NC(=O)C(C)SCC(=O)Nc2cc(C(F)(F)F)ccc2N2CCOCC2)no1 (stereo not given)	.	-13.6	8.8*	0.2	5.6	2.5	26.2*	12.8*
Clc1nc(-c2cccnc2)nc2scc(-c3ccccc3)c12	2.9	71.8*	8.1*	0.2	58.0	67.8*	97.2*	30.9*
SMILES	HSP90 inh	HSF1 activator	FXN GAA850 act	NR0B1 inh	HSF1 inh	AHR act	GAA30 counter	FXN GAA850 conf
CCN(CC)S(=O)(=O)c1ccc(N=Nc2cc(C)cc(Br)c2O)cc1	.	30.8	2.1	1.5	3.9	7.6	.	.
CC1(C)Cc2c(sc(NC(=O)C(=O)NCCCN3CCOCC3)c2C#N)CO1	-3.1	-22.1	1.6	1.2	-3.6	1.9	.	.
CC(=O)c1ccc(-c2ccc(C(=O)NCC3CCCO3)o2)cc1 (stereo not given)	.	-9.8	3.4	-0.2	0.2	7.2	.	.
Nc1nc2ncc(-c3ccsc3)c(N)n2n1	-5.7	-23.2	0.7	1.4	-6.5	1.4	.	.
COc1ccc(C(C)=O)cc1CC1(C)C(=O)Nc2ccc(-c3ccccc3OC)cc21 (stereo not given)	.	.	15.5*	.	.	.	9.8	9.2*
C=CCNC(=S)NNC(=O)CSc1nc2ccccc2s1	7.9	2.0	1.1	-0.2	-7.0	31.9	.	.
O=C(c1ccccc1)c1cc2cc(Cl)ccc2[nH]1	-4.1	21.7	8.3*	1.9	22.9	4.0	86.8*	35.4*
CCn1c(SCC(=O)NCCc2ccc(OC)c(OC)c2)nc2c([nH]c3ccccc32)c1=O	.	.	14.1*	0.0	.	.	26.2*	8.2*
CCc1cccc(C)c1NC(=O)CN1C(=O)c2ccccc2S1(=O)=O	0.3	4.0	17.5*	2.0	-4.5	2.1	12.2	6.6
O=C1C2C3C=CC(C4CC34)C2C(=O)N1/N=C/c1c[nH]c2ccccc12 (stereo not given)	-0.4	-5.6	3.1	1.2	7.8	38.7	.	.
C[C@@H](NC(=O)c1coc(=O)c(Br)c1)c1ccccc1	2.3	3.4	8.8*	1.0	9.5	0.6	-9.7	5.2
COc1ccc(CN2CCC2(C)C(=O)Nc2cccc(NS(C)(=O)=O)c2)c2ccccc12 (stereo not given)	.	.	16.8*	.	.	.	7.8	18.7*
C/C=C/c1ccc(OCC(=O)O)c(OC)c1	3.7	2.3	0.0	1.3	-3.3	-0.2	.	.
Cn1cncc1C#Cc1ccc2cc(CCCO)oc(=O)c2c1	.	.	1.9	-0.4	.	18.4	.	.
COc1ccc(CNC(=O)c2cn(Cc3ccc(S(=O)(=O)N(C)C)cc3)c(=O)s2)cc1	.	.	-1.8	.	.	.	.	.
Cc1ccc(C2CC(c3ccccc3C)n3nc(N)nc3N2)cc1 (stereo not given)	-4.3	-7.0	3.5	0.7	-8.9	-0.2	.	.
